Assay results published in PubChem BioAssay (Tox21).
Inconclusive results are not listed. Calls of active or inactive are those of the source. Unless noted, calls come from the whole dose curve.

Tests used:
[1] = target: Thyrotropin receptor (Homo sapiens) (UniProt P16473); assay: qHTS assay to identify small molecule agonists of the thyroid stimulating hormone receptor (TSHR) signaling pathway (AID 1224843); note: nearly all actives have a fitted effect of over 45% in size
Method in brief: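 HEK293/TSHR, 800 cells/well; cpd 30 min RT; add cAMP-d2 + anti-cAMP-cryptate, 1 h RT; fluorescence read on plate reader. 15-pt titration, n=3.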

[2] = qHTS assay to identify small molecule agonists of the hypoxia (HIF-1) signaling pathway - cell viability counter screen (AID 1224844); note: nearly all actives have a fitted effect of over 50% in size
Method in brief: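 Viability counter screen: HRE-bla ME-180 cells plated 5 hrs before compound addition, treated 17 hrs at 37C and 5% CO2, then CellTiter-Glo added after the FRET reporter read; luminescence after 30 min.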

[3] = qHTS assay to identify small molecule agonists of H2AX (AID 1224845; active = well fitted activation curve with a large enough effect in the signal ratio in the repeat runs, not every such curve was filed as active; the % refers to the signal ratio)
Method in brief: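 Wild-type CHO-K1 cells, plated overnight, exposed 3hr at 37C to 15 concentrations (0.76% DMSO final). Lysed, then HTRF anti-pH2AX (S139) cryptate and anti-H2AX-d2 antibodies, 24 hr room temperature; 665/620 nm emission read.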

[4] = qHTS assay to identify small molecule agonists of the hypoxia (HIF-1) signaling pathway (AID 1224846; active = well fitted activation curve with a large enough effect in the signal ratio in the repeat runs, not every such curve was filed as active; the % refers to the signal ratio)
Method in brief: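 Agonist mode reporter screen. ME-180 cells stably expressing bla under HRE control received test compounds in DMSO for 17 hrs (37C, 5% CO2), and beta-lactamase activity was then detected with the CCF4-AM FRET substrate.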

[5] = qHTS assay to identify small molecule agonists of H2AX - cell viability counter screen (AID 1224847); note: top concentration of the series differs between compounds; nearly all actives have a fitted effect of over 30% in size
Method in brief: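 Read-out: CellTiter-Glo luminescence, 30 min RT. Cells: wild-type CHO-K1, 1000/well, 10% FBS, plated overnight at 37C. Treatment: 15 concentrations, 3 hr, 37C, 0.76% DMSO.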

[6] = qHTS assay to identify small molecule antagonists of the estrogen related receptor (ERR) signaling pathway from Tox21 library (AID 1224848; active = well fitted curve in the direction sought with a large enough effect in the repeat runs; an effect the other way counts as inactive or inconclusive; note: nearly all actives have a fitted effect of over 50% in size)
Method in brief: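 Compounds dissolved in DMSO are pin-transferred onto ERR reporter cells (2,000 per well) that have settled for 6 h at 37 C. Plates then incubate 18 h at 37 C before ONE-Glo luciferase reagent and a luminescence read 30 min later.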

[7] = qHTS assay to identify small molecule agonists of the estrogen related receptor (ERR) signaling pathway from Tox21 library (AID 1224849); settings: ERR reporter cell line, ONE-Glo luciferase, 18 h; at 92.4 µM (top of the series) unless noted; note: nearly all actives have a fitted effect of over 15% in size
Method in brief: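 Quantitative HTS in agonist format: NTP ERR cell line, compounds transferred in DMSO after 6 h plating, 18 h incubation at 37 C, ONE-Glo luminescence endpoint.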

[8] = A CellTox Green Cytotoxicity Assay to monitor cytotoxicity in HEK293 cells - 0 hour (AID 1224869; active = well fitted curve in the direction sought with a large enough effect in the repeat runs; an effect the other way counts as inactive or inconclusive; note: nearly all actives have a fitted effect of over 50% in size)
Method in brief: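 Dead-cell fluorescence measured kinetically: asymmetric cyanine dye, HEK293, 600 cells/well, 5 h settle, 23 nL cpd/DMSO, 37 C, reads 0–40 h every 8 h.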

[9] = qHTS RealTime-Glo MT Cell Viability Assay in HepG2 cells - 24 hour (AID 1224867; active = well fitted curve in the direction sought with a large enough effect in the repeat runs; an effect the other way counts as inactive or inconclusive; note: nearly all actives have a fitted effect of over 50% in size)
Method in brief: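 HepG2 cells (600/well) were dispensed with RealTime-Glo reagents, incubated 5 h at 37 °C, then treated with compounds in DMSO for up to 40 h. Nonlytic NanoLuc luminescence reflecting viable cells was read at each stated time point.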

[10] = qHTS RealTime-Glo MT Cell Viability Assay in HEK293 cells - 32 hour (AID 1224868; active = well fitted curve in the direction sought with a large enough effect in the repeat runs; an effect the other way counts as inactive or inconclusive)
Method in brief: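 HEK293 cells seeded with NanoLuc/prosubstrate reagent, rested 5 h at 37 C, then dosed and kept at 37 C up to 40 h. Nonlytic real-time luminescence from viable cells read at 0, 8, 16, 24, 32 and 40 h.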
% is set by controls: 0 for no effect and ±100 for the full control effect.

Sequence of Thyrotropin receptor (Homo sapiens) (P16473 whole entry, looked up): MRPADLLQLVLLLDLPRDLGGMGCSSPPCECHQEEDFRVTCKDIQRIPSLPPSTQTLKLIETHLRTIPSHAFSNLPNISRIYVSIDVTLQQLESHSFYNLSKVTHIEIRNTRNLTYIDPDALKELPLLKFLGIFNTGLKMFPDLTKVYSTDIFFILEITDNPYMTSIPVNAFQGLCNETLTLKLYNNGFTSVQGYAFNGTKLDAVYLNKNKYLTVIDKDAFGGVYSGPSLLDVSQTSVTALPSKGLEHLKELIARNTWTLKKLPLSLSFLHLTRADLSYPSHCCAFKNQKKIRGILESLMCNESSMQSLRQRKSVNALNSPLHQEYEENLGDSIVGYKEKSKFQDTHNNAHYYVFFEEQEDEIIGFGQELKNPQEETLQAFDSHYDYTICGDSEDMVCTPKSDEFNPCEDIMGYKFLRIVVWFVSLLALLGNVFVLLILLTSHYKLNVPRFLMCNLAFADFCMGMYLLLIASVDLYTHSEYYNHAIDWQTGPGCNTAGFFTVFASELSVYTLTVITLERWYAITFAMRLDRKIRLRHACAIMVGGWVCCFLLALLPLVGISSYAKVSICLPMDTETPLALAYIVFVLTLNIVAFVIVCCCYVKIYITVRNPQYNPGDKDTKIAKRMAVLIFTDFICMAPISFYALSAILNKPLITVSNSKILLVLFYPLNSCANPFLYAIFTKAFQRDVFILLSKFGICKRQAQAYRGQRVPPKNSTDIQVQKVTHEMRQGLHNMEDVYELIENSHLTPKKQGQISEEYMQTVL

CC(COC(C)(C)C)OCCCO (stereo not drawn)
inactive: Potency [1] | outcome [2] | outcome [3] | outcome [4] | Potency [5] | Potency [6] | activity change, positive = activation [7] 3.31% | outcome [8]

C=C(C)C(=O)OCCNC(C)(C)C
inactive: Potency [1] | outcome [2] | outcome [3] | outcome [4] | Potency [5] | Potency [6] | activity change, positive = activation [7] -2.14% | outcome [9] | Potency [10] | outcome [8]

CC(C)(C)c1n[nH]c(=S)n(N)c1=O
inactive: Potency [1] | outcome [2] | outcome [3] | outcome [4] | Potency [5] | Potency [6] | activity change, positive = activation [7] -1.28% | outcome [9] | Potency [10] | outcome [8]

COc1nccnc1NS(=O)(=O)c1ccc(N)cc1
inactive: Potency [1] | outcome [2] | outcome [3] | outcome [4] | Potency [5] | Potency [6] | activity change, positive = activation [7] -1.96% [at 42.5 µM] | outcome [9] | Potency [10] | outcome [8]

COc1cc(C(=S)N2CCOCC2)cc(OC)c1OC
inactive: Potency [1] | outcome [2] | outcome [3] | outcome [4] | Potency [5] | Potency [6] | activity change, positive = activation [7] -0.791% [at 42.5 µM] | outcome [9] | outcome [8]

CC(=O)NCc1c(I)c(NC(C)=O)c(I)c(C(=O)O)c1I
inactive: Potency [1] | outcome [2] | outcome [3] | outcome [4] | Potency [5] | Potency [6] | activity change, positive = activation [7] 6.18% [at 42.5 µM] | outcome [9] | Potency [10] | outcome [8]

CCCCCCCC/C=C\CCCCCCCC(=O)OCCCC
inactive: activation [1] 1.53% [at 19 µM] | activity change, negative = cytotoxicity [2] -10.5% [at 15.8 µM] | activation (H2AX phosphorylation) [3] 4.47% [at 31.6 µM] | activation [4] -1.44% [at 15.8 µM] | activity change, negative = cytotoxicity [5] -0.831% [at 31.6 µM] | activity, negative = inhibition [6] 0.129% [at 19 µM] | activity change, positive = activation [7] 0.0665% [at 19 µM] | activity change, negative = cytotoxicity [9] 2.67% [at 15.8 µM] | cytotoxicity [8] -14.5% [at 15.8 µM]

Cc1ccccc1N=O
inactive: Potency [1] | outcome [2] | outcome [3] | outcome [4] | Potency [5] | Potency [6] | activity change, positive = activation [7] 6.56% | Potency [10] | outcome [8]

CN(C)c1ccc(C=O)cc1
inactive: Potency [1] | outcome [2] | outcome [3] | outcome [4] | Potency [5] | activity change, positive = activation [7] 0.183% | outcome [9] | Potency [10] | outcome [8]

CCc1ccc(C=O)cc1
inactive: Potency [1] | outcome [2] | outcome [3] | outcome [4] | Potency [5] | Potency [6] | activity change, positive = activation [7] 5.25% | outcome [9] | Potency [10] | outcome [8]

CC(=C(CCOC(=O)C(C)C)SSC(CCOC(=O)C(C)C)=C(C)N(C=O)Cc1cnc(C)nc1N)N(C=O)Cc1cnc(C)nc1N
inactive: Potency [1] | outcome [2] | outcome [3] | outcome [4] | Potency [5] | activity change, positive = activation [7] 0.537% [at 42.5 µM] | outcome [9] | Potency [10] | outcome [8]

O=C(NCCN1CCOCC1)c1ccc(Cl)cc1
inactive: Potency [1] | outcome [2] | outcome [3] | outcome [4] | Potency [5] | Potency [6] | activity change, positive = activation [7] 9.75% [at 42.5 µM] | outcome [9] | Potency [10] | outcome [8]

CN(C)CCOCCO
inactive: Potency [1] | outcome [2] | outcome [3] | outcome [4] | Potency [5] | Potency [6] | activity change, positive = activation [7] 6.59% | Potency [10] | outcome [8]

COC(=O)c1ccccc1C(=O)c1ccc(OCCN2CCCCC2)cc1
inactive: Potency [1] | outcome [2] | outcome [3] | outcome [4] | Potency [5] | Potency [6] | activity change, positive = activation [7] 1.12% [at 42.5 µM] | outcome [9] | Potency [10] | outcome [8]

CCCCCCCCCCCCCC
inactive: Potency [1] | outcome [2] | outcome [3] | outcome [4] | Potency [5] | Potency [6] | activity change, positive = activation [7] 2.93% | outcome [9] | Potency [10] | outcome [8]

O=C(CS(=O)Cc1ccco1)NC/C=C\COc1cc(CN2CCCCC2)ccn1 (stereo not drawn)
inactive: Potency [1] | outcome [2] | outcome [3] | outcome [4] | Potency [5] | activity change, positive = activation [7] 7.25% [at 42.5 µM] | outcome [9] | Potency [10] | outcome [8]

On1nnc2ccccc21
inactive: Potency [1] | outcome [2] | outcome [3] | outcome [4] | Potency [5] | Potency [6] | activity change, positive = activation [7] 9.52% | outcome [9] | Potency [10] | outcome [8]

OCCCCC(O)CO (stereo not drawn)
inactive: Potency [1] | outcome [2] | outcome [3] | outcome [4] | Potency [5] | Potency [6] | activity change, positive = activation [7] -0.533% | outcome [9] | Potency [10] | outcome [8]

CC/C=C\CC1=C(C)CCC1=O
inactive: Potency [1] | outcome [2] | outcome [3] | outcome [4] | Potency [5] | Potency [6] | activity change, positive = activation [7] -10.1% | outcome [9] | Potency [10] | outcome [8]

O=C(O)c1cc(Cl)cc([N+](=O)[O-])c1Cl
inactive: Potency [1] | outcome [2] | outcome [3] | outcome [4] | Potency [5] | Potency [6] | activity change, positive = activation [7] -9.65% | outcome [9] | outcome [8]

CCn1ccc(NS(=O)(=O)c2ccc(N)cc2)nc1=O
inactive: Potency [1] | outcome [2] | outcome [3] | outcome [4] | Potency [5] | Potency [6] | activity change, positive = activation [7] 3.61% [at 42.5 µM] | outcome [9] | outcome [8]

CC(=O)c1sc(C)nc1C
inactive: Potency [1] | outcome [2] | outcome [3] | outcome [4] | Potency [5] | activity change, positive = activation [7] -11% | outcome [9] | Potency [10] | outcome [8]
